# Measured values taken from PMC7862700, “An all-to-all approach to the identification of sequence-specific readers for epigenetic DNA modifications on cytosine”.
# Columns and labels:
# Assay in all cases: DAPPL (digital affinity profiling via proximity ligation, sequencing); 10 mM Tris-HCl pH 7.5, 50 mM NaCl, 1 mM DTT, 4% glycerol, room temperature, 30 min; GST-TFs on glutathione beads, 16-mer random dsDNA library, 0.1% formaldehyde crosslink after washing; high values mean tight binding
# FEV = target: T1, FEV (Homo sapiens, UniProt Q99581 1-238); details: protein: recombinant; tags: N-terminal GST; dsDNA, one strand shown
# T1 sequence: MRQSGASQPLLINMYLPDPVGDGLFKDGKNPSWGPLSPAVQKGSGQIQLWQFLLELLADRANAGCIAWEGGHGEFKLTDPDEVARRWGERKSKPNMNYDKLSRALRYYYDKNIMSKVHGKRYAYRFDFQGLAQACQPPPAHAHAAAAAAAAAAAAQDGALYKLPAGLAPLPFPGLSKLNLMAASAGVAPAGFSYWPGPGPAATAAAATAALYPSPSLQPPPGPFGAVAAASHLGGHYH
# Summary of the method: (§1)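 After expression in yeast as GST fusions, human transcription factors were bound to glutathione beads, DNA-barcoded and mixed with a tag-only sample. The pools were incubated with 200 nmole of a 16-mer random double-stranded DNA library in Tris/NaCl/DTT/glycerol buffer (30 min, room temperature), washed and crosslinked with 0.1% formaldehyde. Proximity ligation with BsaI/T4 ligase ran for 1 h at 37 °C, before PCR amplification and sequencing on an Illumina NextSeq500. Binding signal is a hexamer's read frequency for a factor divided by its frequency for the tag-only sample.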
# ETV5 = ETV5 (Homo sapiens, UniProt P41161 1-510); details: protein: recombinant; tags: N-terminal GST; dsDNA, one strand shown
# Summary of the method: as §1
# HSF1 = HSF1 (Homo sapiens, UniProt Q00613 1-529); details: protein: recombinant; tags: N-terminal GST; chain copies: 3; dsDNA, one strand shown
# Summary of the method: as §1
# SPIC = target: T2, SPIC (Homo sapiens, UniProt Q8N5J4 1-248); details: protein: recombinant; tags: N-terminal GST; dsDNA, one strand shown
# T2 sequence: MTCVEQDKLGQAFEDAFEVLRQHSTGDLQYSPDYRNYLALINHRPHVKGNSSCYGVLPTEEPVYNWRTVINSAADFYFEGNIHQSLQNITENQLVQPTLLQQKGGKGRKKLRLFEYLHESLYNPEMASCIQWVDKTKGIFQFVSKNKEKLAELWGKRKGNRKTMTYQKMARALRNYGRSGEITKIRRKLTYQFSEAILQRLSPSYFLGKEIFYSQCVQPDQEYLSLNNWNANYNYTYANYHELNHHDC
# Summary of the method: as §1
# ELF4 = ELF4 (Homo sapiens, UniProt Q99607 1-663); details: protein: recombinant; tags: N-terminal GST; dsDNA, one strand shown
# Summary of the method: as §1
# ELK4 = target: T3, ELK4 (Homo sapiens, UniProt P28324-2 1-405); details: protein: recombinant; tags: N-terminal GST; dsDNA, one strand shown
# T3 sequence: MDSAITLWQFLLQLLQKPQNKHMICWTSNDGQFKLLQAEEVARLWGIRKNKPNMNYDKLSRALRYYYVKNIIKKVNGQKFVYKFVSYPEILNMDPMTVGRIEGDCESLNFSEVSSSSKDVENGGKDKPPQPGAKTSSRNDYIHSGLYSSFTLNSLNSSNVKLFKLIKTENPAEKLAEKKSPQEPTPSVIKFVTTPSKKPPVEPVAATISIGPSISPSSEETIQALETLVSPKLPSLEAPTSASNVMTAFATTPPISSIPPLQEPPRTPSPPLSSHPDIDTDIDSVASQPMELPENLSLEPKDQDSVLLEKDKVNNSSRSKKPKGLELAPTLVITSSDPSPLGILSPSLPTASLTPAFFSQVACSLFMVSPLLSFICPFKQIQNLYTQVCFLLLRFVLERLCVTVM
# Summary of the method: as §1
# ETV2 = target: T4, ETV2 (Homo sapiens, UniProt O00321 1-342); details: protein: recombinant; tags: N-terminal GST; dsDNA, one strand shown
# T4 sequence: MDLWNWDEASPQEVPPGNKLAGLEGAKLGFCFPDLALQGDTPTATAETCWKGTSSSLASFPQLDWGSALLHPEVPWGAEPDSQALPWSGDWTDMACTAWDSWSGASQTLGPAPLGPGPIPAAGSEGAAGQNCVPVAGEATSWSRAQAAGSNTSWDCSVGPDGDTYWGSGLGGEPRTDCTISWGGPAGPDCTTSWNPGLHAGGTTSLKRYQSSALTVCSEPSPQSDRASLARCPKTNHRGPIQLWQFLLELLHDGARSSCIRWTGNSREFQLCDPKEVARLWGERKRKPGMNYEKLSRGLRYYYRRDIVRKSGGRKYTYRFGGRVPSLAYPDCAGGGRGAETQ
# Summary of the method: as §1
# ELF3 = target: T5, ELF3 (Homo sapiens, UniProt P78545 1-371); details: protein: recombinant; tags: N-terminal GST; dsDNA, one strand shown
# T5 sequence: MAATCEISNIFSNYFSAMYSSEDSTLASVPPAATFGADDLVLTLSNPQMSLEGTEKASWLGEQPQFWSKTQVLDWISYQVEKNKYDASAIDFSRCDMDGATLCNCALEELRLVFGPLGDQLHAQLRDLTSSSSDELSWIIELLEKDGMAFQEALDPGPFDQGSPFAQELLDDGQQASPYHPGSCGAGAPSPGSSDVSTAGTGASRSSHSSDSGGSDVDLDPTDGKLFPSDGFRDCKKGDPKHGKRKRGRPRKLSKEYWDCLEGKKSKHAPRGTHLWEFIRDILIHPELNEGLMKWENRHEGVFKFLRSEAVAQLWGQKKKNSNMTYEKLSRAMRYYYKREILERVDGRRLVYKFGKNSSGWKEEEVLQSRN
# Summary of the method: as §1
# CRX = CRX (Homo sapiens, UniProt O43186 1-299); details: protein: recombinant; tags: N-terminal GST; dsDNA, one strand shown
# Summary of the method: as §1
# ETV1 = ETV1 (Homo sapiens, UniProt P50549 1-477); details: protein: recombinant; tags: N-terminal GST; dsDNA, one strand shown
# Summary of the method: as §1
# ERF = target: T6, ERF (Homo sapiens, UniProt P50548 1-548); details: protein: recombinant; tags: N-terminal GST; dsDNA, one strand shown
# T6 sequence: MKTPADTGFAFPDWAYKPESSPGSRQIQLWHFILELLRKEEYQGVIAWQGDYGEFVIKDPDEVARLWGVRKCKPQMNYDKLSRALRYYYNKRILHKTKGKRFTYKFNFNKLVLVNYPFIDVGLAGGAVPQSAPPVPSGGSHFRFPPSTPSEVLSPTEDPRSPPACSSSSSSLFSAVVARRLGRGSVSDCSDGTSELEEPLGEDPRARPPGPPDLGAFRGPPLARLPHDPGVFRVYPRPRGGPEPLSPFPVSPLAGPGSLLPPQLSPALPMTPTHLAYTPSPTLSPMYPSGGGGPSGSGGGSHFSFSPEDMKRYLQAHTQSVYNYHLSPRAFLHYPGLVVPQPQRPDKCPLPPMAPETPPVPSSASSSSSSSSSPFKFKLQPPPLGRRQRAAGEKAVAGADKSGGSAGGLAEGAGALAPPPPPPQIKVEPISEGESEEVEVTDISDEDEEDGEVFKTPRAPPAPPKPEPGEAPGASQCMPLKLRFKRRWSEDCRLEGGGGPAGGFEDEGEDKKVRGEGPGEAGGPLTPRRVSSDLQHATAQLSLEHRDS
# Summary of the method: as §1
# ETV3L = target: T7, ETV3L (Homo sapiens, UniProt Q6ZN32 1-361); details: protein: recombinant; tags: N-terminal GST; dsDNA, one strand shown
# T7 sequence: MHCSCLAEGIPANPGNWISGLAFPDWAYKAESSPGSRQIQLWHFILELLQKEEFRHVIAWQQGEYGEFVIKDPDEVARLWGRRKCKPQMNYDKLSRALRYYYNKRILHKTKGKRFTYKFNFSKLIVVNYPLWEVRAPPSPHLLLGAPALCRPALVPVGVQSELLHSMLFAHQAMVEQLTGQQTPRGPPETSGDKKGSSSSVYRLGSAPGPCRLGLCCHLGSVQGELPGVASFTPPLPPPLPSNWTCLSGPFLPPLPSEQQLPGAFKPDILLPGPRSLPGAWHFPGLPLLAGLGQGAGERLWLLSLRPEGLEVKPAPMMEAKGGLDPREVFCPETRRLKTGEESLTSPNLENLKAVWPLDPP
# Summary of the method: as §1
# ETS2 = target: T8, ETS2 (Homo sapiens, UniProt P15036 1-469); details: protein: recombinant; tags: N-terminal GST; dsDNA, one strand shown
# T8 sequence: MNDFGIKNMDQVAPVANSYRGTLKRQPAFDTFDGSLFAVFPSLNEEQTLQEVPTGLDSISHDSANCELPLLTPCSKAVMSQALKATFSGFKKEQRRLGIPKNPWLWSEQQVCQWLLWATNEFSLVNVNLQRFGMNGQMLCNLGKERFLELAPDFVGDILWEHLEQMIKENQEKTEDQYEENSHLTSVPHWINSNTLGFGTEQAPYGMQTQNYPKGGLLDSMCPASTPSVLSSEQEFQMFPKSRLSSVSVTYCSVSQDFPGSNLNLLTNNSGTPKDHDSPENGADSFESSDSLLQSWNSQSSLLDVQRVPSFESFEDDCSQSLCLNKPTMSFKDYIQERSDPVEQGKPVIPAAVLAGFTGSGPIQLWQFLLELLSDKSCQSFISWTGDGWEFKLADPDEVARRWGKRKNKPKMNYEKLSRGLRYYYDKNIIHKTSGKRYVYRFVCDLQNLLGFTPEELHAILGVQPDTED
# Summary of the method: as §1
# SPDEF = target: T9, SPDEF (Homo sapiens, UniProt O95238 1-335); details: protein: recombinant; tags: N-terminal GST; dsDNA, one strand shown
# T9 sequence: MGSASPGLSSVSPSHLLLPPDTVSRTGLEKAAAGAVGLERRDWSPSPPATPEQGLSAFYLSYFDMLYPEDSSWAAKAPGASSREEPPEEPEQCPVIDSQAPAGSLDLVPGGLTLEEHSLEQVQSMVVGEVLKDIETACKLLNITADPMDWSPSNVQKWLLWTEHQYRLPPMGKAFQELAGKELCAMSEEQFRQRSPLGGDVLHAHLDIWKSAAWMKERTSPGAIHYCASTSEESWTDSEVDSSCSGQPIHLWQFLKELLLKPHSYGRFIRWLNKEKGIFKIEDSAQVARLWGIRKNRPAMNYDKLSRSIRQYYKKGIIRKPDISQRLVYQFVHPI
# Summary of the method: as §1
# ETV7 = target: T10, ETV7 (Homo sapiens, UniProt Q9Y603 1-341); details: protein: recombinant; tags: N-terminal GST; dsDNA, one strand shown
# T10 sequence: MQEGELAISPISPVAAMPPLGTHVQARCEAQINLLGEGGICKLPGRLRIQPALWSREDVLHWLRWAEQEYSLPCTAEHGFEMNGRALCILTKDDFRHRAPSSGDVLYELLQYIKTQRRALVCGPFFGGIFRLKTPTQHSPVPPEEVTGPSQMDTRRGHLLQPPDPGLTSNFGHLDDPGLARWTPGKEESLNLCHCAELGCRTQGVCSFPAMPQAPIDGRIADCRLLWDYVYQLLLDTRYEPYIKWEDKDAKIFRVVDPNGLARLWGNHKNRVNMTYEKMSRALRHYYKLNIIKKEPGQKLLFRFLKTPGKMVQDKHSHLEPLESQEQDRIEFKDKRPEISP
# Summary of the method: as §1
# ELF5 = target: T11, ELF5 (Homo sapiens, UniProt Q9UKW6-2 1-255); details: protein: recombinant; tags: N-terminal GST; dsDNA, one strand shown
# T11 sequence: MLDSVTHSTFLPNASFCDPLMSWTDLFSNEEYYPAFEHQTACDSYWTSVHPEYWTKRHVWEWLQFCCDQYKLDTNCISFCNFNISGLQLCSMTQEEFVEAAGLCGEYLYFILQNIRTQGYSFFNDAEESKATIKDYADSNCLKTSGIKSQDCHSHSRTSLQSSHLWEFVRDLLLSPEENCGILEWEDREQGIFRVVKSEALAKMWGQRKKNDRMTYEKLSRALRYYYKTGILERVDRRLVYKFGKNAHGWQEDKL
# Summary of the method: as §1
# ETV3 = target: T12, ETV3 (Homo sapiens, UniProt P41162-2 1-143); details: protein: recombinant; tags: N-terminal GST; dsDNA, one strand shown
# T12 sequence: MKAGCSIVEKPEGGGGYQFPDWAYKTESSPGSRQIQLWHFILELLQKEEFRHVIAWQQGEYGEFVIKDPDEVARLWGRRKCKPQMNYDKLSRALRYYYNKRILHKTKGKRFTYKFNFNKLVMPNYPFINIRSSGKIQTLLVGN
# Summary of the method: as §1
# ETV6 = ETV6 (Homo sapiens, UniProt P41212 1-452); details: protein: recombinant; tags: N-terminal GST; dsDNA, one strand shown
# Summary of the method: as §1
# CRX, sequence (O43186 whole entry): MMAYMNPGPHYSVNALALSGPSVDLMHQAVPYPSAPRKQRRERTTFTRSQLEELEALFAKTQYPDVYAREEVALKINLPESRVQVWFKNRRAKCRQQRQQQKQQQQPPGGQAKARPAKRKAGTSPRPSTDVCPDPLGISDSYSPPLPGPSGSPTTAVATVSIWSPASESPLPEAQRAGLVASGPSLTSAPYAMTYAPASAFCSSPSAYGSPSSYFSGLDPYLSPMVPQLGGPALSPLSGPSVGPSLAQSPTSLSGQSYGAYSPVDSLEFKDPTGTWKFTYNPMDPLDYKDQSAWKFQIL
# ETV1, sequence (P50549 whole entry): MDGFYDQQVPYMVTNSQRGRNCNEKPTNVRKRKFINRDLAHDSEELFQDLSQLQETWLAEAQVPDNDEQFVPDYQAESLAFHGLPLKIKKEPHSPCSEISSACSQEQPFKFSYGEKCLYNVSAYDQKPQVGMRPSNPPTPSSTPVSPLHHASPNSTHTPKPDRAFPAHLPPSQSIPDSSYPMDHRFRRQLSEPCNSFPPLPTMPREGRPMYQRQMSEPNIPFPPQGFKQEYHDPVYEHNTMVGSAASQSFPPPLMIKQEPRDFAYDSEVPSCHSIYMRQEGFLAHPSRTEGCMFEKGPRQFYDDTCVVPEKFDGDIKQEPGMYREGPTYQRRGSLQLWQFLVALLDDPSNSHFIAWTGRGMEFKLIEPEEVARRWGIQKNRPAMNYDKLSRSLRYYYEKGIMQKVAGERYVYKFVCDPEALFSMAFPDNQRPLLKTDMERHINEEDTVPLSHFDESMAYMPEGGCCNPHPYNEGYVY
# ELF4, sequence (Q99607 whole entry): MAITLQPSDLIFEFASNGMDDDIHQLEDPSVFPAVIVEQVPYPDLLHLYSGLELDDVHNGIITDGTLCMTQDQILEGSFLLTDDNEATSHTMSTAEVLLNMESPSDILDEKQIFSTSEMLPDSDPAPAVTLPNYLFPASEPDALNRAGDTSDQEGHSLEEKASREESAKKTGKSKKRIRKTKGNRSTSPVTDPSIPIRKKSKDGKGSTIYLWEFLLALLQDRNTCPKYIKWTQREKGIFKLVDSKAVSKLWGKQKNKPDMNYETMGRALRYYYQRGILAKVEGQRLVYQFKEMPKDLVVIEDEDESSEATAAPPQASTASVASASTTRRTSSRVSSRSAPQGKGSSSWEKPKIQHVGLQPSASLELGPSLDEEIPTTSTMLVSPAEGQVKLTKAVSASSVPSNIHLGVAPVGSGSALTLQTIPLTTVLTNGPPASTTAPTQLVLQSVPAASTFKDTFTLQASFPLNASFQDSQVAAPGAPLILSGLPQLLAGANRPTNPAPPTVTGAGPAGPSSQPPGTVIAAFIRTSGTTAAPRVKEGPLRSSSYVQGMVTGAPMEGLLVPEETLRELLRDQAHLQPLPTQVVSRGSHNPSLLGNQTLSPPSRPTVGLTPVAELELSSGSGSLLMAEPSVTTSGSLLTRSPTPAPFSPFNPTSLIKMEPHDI
# ETV5, sequence (P41161 whole entry): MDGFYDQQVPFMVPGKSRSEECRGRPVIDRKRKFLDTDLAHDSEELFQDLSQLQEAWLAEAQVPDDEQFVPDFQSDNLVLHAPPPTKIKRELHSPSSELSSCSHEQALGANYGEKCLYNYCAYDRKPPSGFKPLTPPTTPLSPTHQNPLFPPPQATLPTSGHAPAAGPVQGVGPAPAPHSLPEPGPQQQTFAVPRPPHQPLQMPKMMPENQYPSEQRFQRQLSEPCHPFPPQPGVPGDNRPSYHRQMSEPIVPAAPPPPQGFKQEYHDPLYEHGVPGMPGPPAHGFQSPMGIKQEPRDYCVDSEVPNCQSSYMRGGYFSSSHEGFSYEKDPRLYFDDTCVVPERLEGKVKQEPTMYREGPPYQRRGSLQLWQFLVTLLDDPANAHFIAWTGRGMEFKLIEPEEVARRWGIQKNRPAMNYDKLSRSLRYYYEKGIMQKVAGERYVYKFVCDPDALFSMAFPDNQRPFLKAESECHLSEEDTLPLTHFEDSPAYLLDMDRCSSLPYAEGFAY
# HSF1, sequence (Q00613 whole entry): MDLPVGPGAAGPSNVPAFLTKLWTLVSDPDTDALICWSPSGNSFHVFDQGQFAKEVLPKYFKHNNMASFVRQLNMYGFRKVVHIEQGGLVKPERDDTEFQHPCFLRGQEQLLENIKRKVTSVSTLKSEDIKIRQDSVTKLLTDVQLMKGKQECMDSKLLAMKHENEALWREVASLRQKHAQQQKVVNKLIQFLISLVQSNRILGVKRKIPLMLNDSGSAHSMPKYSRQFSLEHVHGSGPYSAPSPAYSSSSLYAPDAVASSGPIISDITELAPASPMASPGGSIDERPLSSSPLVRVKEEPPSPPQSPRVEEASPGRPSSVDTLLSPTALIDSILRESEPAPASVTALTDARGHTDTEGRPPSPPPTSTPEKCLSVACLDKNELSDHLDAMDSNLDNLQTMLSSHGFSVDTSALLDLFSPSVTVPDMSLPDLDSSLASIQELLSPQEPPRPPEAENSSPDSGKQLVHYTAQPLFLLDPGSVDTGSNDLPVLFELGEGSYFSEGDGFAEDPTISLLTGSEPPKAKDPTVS
# ETV6, sequence (P41212 whole entry): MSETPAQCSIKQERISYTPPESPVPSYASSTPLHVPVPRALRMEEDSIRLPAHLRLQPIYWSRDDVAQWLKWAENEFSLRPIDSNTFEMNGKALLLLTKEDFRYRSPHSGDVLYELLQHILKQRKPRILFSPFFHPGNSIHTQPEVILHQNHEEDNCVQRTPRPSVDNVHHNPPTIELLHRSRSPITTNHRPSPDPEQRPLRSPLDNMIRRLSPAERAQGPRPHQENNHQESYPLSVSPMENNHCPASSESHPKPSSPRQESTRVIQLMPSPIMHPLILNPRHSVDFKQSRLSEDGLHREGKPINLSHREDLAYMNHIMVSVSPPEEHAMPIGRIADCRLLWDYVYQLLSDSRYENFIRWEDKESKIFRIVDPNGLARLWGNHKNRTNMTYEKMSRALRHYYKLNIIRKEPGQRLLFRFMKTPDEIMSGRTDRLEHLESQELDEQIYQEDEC
sequence,measurement,setting,value
TCGACA,binding signal,FEV,"1.3 fold enrichment (6-mer frequency, TF over GST control)"
same,binding signal,ETV5,"1.32 fold enrichment (6-mer frequency, TF over GST control)"
same,binding signal,HSF1,"1.38 fold enrichment (6-mer frequency, TF over GST control)"
same,binding signal,SPIC,"1.28 fold enrichment (6-mer frequency, TF over GST control)"
same,binding signal,ELF4,"1.43 fold enrichment (6-mer frequency, TF over GST control)"
same,binding signal,ELK4,"1.42 fold enrichment (6-mer frequency, TF over GST control)"
same,binding signal,ETV2,"1.19 fold enrichment (6-mer frequency, TF over GST control)"
same,binding signal,ELF3,"1.23 fold enrichment (6-mer frequency, TF over GST control)"
same,binding signal,CRX,"1.19 fold enrichment (6-mer frequency, TF over GST control)"
same,binding signal,ETV1,"1.4 fold enrichment (6-mer frequency, TF over GST control)"
same,binding signal,ERF,"1.35 fold enrichment (6-mer frequency, TF over GST control)"
same,binding signal,ETV3L,"1.3 fold enrichment (6-mer frequency, TF over GST control)"
same,binding signal,ETS2,"1.31 fold enrichment (6-mer frequency, TF over GST control)"
same,binding signal,SPDEF,"1.23 fold enrichment (6-mer frequency, TF over GST control)"
same,binding signal,ETV7,"1.39 fold enrichment (6-mer frequency, TF over GST control)"
same,binding signal,ELF5,"1.27 fold enrichment (6-mer frequency, TF over GST control)"
same,binding signal,ETV3,"1.4 fold enrichment (6-mer frequency, TF over GST control)"
same,binding signal,ETV6,"1.42 fold enrichment (6-mer frequency, TF over GST control)"
